Records with an inconclusive call do not appear. The source made the active and inactive calls. Unless noted, the call rests on the fitted dose curve.
How the values were obtained:
[1] = molecular target: Lysosomal acid glucosylceramidase (Homo sapiens) (UniProt P04062); assay: Glucocerebrosidase-p2 (AID 348; in the data active means potency below about 10 µM; further: potency means the concentration at half of the fitted maximal effect); conditions: purified GBA, blue fluorogenic substrate, 40 min
Sequence of Lysosomal acid glucosylceramidase (Homo sapiens) (P04062 whole entry, looked up): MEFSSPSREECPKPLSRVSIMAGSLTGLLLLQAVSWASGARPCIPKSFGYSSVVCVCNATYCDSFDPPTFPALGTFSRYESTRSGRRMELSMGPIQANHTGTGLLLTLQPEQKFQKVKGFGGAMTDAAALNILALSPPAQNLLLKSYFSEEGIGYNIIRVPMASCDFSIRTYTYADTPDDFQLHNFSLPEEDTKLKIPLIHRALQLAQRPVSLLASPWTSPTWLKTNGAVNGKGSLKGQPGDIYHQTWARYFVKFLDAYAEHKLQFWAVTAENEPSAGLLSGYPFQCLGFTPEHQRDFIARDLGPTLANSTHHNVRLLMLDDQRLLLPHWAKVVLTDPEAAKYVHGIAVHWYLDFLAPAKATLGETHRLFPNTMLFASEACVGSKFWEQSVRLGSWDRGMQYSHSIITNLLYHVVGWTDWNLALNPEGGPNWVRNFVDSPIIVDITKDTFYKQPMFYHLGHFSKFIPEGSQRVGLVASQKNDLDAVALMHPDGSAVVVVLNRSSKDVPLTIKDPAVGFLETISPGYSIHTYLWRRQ
In short: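 Normal human glucocerebrosidase (0.2 nM) with blue fluorogenic substrate (80 uM final) in citrate/phosphate pH 5.9 with 10mM sodium taurocholate, 0.01% tween-20; 40 min RT, NaOH/glycine stop; fluorescence Ex 365/Em 440; AC50 from a titration from 0.6 nM upwards.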

[2] = AP1 Signaling Pathway (AID 357; active means well fitted curve in either direction with a large enough effect, not every such curve was filed as active;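 further: ME-180 reporter cells stimulated with EGF at its EC50 level; on the % scale 0 is the no-effect control and ±100 the full control effect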); conditions: ME-180 AP-1-bla reporter, EGF-induced, beta-lactamase ratio, 5 h; at 7.69 µM (top of the series) unless noted
In short: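 Modulation of EGF-driven AP-1 transcription was assessed with a beta-lactamase reporter in ME-180 cells. Compound and EC50 EGF were co-incubated 5 hours at 37 °C before 2.5-hour CCF4 loading at room temperature and dual-emission reading.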

[3] = Stat Signaling Pathway (AID 446; active means well fitted curve in either direction with a large enough effect, not every such curve was filed as active;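 further: ME-180 cervical cancer cells given 40 pM IL-6 alongside compound; SIE-controlled beta-lactamase reporter measured as 460/530 nm FRET emission ratio; on the % scale 0 is the no-effect control and ±100 the full control effect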); conditions: ME-180 SIE beta-lactamase reporter, IL-6 stimulated, 5 h; at 7.69 µM (top of the series) unless noted
In short: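 Overnight-plated ME-180 cells bearing a STAT Inducible Element beta-lactamase reporter; 5 h co-exposure to compound and 40 pM IL-6; values normalized to 300 pM IL-6 and 125 nM JAK inhibitor controls.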

[4] = molecular target: Glucocorticoid receptor (Homo sapiens) (UniProt P04150); assay: GR-EFC Redistribution (AID 451); conditions: CHO-K1 GR-EFC translocation, beta-gal luminescence, 2 h; further: potency means the concentration at half of the fitted maximal effect
Sequence of Glucocorticoid receptor (Homo sapiens) (P04150 whole entry, looked up, the tested form may be a part): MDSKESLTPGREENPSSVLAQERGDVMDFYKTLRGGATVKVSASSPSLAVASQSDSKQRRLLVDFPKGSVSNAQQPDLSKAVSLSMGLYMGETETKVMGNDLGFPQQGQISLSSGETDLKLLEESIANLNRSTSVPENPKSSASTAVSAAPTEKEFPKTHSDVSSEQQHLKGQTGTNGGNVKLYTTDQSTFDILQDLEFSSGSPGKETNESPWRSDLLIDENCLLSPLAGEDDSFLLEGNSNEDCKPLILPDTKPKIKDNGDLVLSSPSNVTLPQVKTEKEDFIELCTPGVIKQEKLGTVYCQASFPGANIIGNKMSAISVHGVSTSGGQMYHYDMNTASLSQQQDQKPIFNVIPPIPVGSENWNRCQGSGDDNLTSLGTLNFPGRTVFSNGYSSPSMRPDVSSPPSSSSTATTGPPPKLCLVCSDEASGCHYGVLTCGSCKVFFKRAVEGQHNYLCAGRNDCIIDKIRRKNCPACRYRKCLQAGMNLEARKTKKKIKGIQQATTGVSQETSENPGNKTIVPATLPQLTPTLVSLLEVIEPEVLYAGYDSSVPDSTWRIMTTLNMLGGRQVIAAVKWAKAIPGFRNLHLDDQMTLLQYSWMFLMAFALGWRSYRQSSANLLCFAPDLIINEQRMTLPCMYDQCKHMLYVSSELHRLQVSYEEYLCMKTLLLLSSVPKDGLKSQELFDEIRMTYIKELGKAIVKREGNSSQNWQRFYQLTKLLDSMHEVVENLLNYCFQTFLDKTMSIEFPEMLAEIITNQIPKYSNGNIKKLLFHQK
In short: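 CHO-K1 cells stably expressing nuclear-localized β-gal enzyme acceptor and GR fused C-terminally to the enzyme donor fragment; ligand-driven nuclear translocation restores β-gal by complementation. Compounds titrated up to 46 uM final, 2 h at 37 °C; luminescence read.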

[5] = molecular target: Mitogen-activated protein kinase 10 (Mus musculus) (UniProt Q61831); assay: JNK3 AlphaScreen Assay (AID 530; active means well fitted curve in either direction with a large enough effect, not every such curve was filed as active;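 further: kinase came from lysate of stimulated human HepG2 cells; signal reports phosphorylation of biotinylated GST-cJun 1-79 at Ser73 with 10 µM ATP; on the % scale 0 is the no-effect control and ±100 the full control effect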); conditions: JNK3 lysate, c-Jun phosphorylation; series mostly up to 57.1 µM
In short: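 Phosphorylation of biotinylated GST-cJun(1-79) at Ser73 is measured by AlphaScreen proximity luminescence. Enzyme is JNK3 in HepG2 lysates activated with interleukin-1beta and tumor necrosis factor alpha; ATP is 10 uM final.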

[6] = molecular target: 3',5'-cyclic-AMP phosphodiesterase 4B (Homo sapiens) (UniProt Q07343); assay: qHTS Assay for Inhibitors of PDE-IV (AID 607; active means well fitted activation curve with a large enough effect in the main read-out, with a control signal flat, not every such curve was filed as active; further: % of control where 0% means no effect); conditions: HEK293 ACTOne CNG channel cells, membrane potential fluorescence; series mostly up to 22.9 µM
Sequence of 3',5'-cyclic-AMP phosphodiesterase 4B (Homo sapiens) (Q07343 whole entry, looked up): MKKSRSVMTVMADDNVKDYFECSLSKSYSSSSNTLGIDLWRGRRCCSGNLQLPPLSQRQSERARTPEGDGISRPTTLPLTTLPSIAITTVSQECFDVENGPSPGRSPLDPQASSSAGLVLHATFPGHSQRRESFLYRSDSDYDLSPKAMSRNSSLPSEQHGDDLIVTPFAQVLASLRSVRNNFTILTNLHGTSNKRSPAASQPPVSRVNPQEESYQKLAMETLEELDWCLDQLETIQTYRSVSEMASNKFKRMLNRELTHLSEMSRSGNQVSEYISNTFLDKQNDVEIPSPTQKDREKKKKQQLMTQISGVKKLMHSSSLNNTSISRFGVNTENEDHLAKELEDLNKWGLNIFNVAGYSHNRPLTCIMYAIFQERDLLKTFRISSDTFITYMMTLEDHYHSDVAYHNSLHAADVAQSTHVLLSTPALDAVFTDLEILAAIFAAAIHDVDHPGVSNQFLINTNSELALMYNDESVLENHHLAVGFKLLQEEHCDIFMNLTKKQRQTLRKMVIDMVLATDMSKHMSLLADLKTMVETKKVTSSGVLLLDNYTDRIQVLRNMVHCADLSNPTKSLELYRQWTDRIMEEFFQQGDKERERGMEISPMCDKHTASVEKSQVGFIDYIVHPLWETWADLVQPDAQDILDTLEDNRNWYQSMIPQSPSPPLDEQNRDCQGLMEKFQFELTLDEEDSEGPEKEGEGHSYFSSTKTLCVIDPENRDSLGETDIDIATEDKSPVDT
In short: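 Live HEK293 cells with a modified cyclic nucleotide-gated (CNG) channel report intracellular cAMP via membrane-potential dye fluorescence (ex 535/em 590 nm). Endogenous PDE-IV was targeted. Compounds were tested at up to 22.9 uM final; RO 20-1724 100 uM served as control.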

[7] = qHTS Assay for Identification of Small Molecule Agonists for Hypoxia Response Element Signaling Pathway (AID 914; active means well fitted activation curve with a large enough effect in the signal ratio, with a control signal flat, not every such curve was filed as active; the % refers to the signal ratio; further: % of control where 0% means no effect); conditions: ME-180 (cervical carcinoma) HRE-bla reporter, beta-lactamase ratio, CoCl2, 17 h; activation: stronger effect = higher value
In short: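 Compounds in a titration series were added to ME-180 reporter cells alongside an EC50 level of CoCl2. After 17 hours, beta-lactamase activity was read as the 460nm/530nm emission ratio of CCF4, giving AC50 values.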

[8] = qHTS Assay for Lipid Storage Modulators (AID 1519); conditions: Drosophila S3 cells, BODIPY lipid droplet/cell ratio, laser cytometry, cells loaded with oleic acid; for activity change, negative = inhibition: at 57.5 µM (top of the series)
In short: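 Cells seeded at 5,000 per well were treated with compounds over a concentration series and loaded with oleic acid (400 uM, as added). Lipid droplet fluorescence (488 nm excitation, 500-530 nm channel) was read by laser-scanning cytometry and normalized to 20 uM Triacsin C.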

[9] = Primary qHTS for small molecule stabilizers of the endoplasmic reticulum resident proteome: Secreted ER Calcium Modulated Protein (SERCaMP) assay (AID 1508630; active means well fitted curve in the direction sought with a large enough effect; an effect the other way counts as inactive or inconclusive; further: on the % scale 0 is the no-effect control and ±100 the full control effect); conditions: SH-SY5Y GLuc-SERCaMP (Gaussia luciferase released on ER calcium loss) secretion, thapsigargin, luminescence; series mostly up to 38.4 µM
In short: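 The SH-SY5Y reporter protocol was run at 3 concentrations up to 38.3 uM (primary) or 11 concentrations (follow-up): 16 h compound, 100 nM thapsigargin for 4 h, then extracellular luciferase luminescence.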

[10] = molecular target: Cytochrome P450 1A2 (Homo sapiens) (UniProt P05177); assay: p450-cyp1a2 (AID 410); conditions: recombinant CYP1A2, luciferin-ME demethylation, luminescence; series mostly up to 57 µM; further: potency means the concentration at half of the fitted maximal effect;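 on activity change, negative = inhibition: -100% = full effect of reference inhibitor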
Sequence of Cytochrome P450 1A2 (Homo sapiens) (P05177 whole entry, looked up): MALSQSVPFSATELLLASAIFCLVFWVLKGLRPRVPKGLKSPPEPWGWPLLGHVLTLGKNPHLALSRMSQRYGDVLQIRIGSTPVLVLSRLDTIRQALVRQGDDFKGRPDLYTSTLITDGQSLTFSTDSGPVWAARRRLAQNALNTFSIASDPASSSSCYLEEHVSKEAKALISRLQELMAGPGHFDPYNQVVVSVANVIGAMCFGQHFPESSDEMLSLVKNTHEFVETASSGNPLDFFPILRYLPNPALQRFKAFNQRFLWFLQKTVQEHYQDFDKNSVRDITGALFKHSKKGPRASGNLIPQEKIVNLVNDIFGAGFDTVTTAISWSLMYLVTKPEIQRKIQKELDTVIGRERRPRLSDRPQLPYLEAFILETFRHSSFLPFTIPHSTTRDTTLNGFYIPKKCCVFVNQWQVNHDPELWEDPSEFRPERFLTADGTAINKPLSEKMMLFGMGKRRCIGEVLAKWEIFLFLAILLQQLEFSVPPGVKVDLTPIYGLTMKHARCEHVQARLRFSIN
In short: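 Luminescent demethylation readout: Luciferin-ME (100uM, equal to Km) turned over by 20nM CYP1A2 for 60 min at room temperature after NADPH regeneration addition, following 10 min compound preincubation. Normalization used 57 uM furafylline as full inhibition.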

[11] = NFAT Signaling Pathway (AID 444; active means well fitted curve in either direction with a large enough effect, not every such curve was filed as active); conditions: Jurkat NFAT-bla M1, carbachol, beta-lactamase ratio, 5 h; at 7.69 µM (top of the series) unless noted
In short: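 Jurkat cells carrying an NFAT-driven β-lactamase reporter and co-transfected muscarinic M1 receptor were treated with compound plus carbachol (1 uM final, an EC50 level) for 5 h at 37 °C. CCF4 loading followed for 1 h at RT; 460/530 nm ratio gave %activity.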

[12] = molecular target: Cytochrome P450 3A4 (Homo sapiens) (UniProt P08684); assay: qHTS Assay for Activators of Cytochrome P450 3A4 (AID 885; active means well fitted curve in the direction sought with a large enough effect; an effect the other way counts as inactive or inconclusive; further: nearly all actives have a fitted effect of over 65% in size); conditions: recombinant CYP3A4, Luciferin-PPXE luminescence, 60 min; series mostly up to 57.1 µM
Sequence of Cytochrome P450 3A4 (Homo sapiens) (P08684 whole entry, looked up): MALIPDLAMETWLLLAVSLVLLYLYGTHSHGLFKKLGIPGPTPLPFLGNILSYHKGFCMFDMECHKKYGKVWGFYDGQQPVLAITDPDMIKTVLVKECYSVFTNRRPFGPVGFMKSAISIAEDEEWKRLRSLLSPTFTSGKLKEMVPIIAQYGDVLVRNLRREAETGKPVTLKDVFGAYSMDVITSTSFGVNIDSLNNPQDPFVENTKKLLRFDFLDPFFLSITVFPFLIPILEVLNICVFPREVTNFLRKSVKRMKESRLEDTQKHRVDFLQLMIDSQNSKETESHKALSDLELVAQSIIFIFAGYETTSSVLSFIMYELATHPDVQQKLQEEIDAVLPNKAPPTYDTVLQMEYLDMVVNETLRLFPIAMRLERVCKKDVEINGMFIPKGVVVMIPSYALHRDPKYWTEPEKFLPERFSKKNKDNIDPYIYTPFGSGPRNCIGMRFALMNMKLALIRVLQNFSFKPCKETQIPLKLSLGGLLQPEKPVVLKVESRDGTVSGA
In short: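 Using 20nM recombinant human CYP3A4 in potassium phosphate (200mM), substrate Luciferin-PPXE at 25uM, luminescent luciferin detection followed a 60-min RT NADPH reaction; data scaled to 57 uM ketoconazole.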

[13] = molecular target: Cytochrome P450 2C9 (Homo sapiens) (UniProt P11712); assay: qHTS Assay for Inhibitors and Substrates of Cytochrome P450 2C9 (AID 883; active means well fitted curve in the direction sought with a large enough effect; an effect the other way counts as inactive or inconclusive; further: potency means the concentration at half of the fitted maximal effect; nearly all actives have a fitted effect of over 60% in size); conditions: recombinant CYP2C9, luciferin-H luminescence, 60 min; series mostly up to 57.1 µM
Sequence of Cytochrome P450 2C9 (Homo sapiens) (P11712 whole entry, looked up): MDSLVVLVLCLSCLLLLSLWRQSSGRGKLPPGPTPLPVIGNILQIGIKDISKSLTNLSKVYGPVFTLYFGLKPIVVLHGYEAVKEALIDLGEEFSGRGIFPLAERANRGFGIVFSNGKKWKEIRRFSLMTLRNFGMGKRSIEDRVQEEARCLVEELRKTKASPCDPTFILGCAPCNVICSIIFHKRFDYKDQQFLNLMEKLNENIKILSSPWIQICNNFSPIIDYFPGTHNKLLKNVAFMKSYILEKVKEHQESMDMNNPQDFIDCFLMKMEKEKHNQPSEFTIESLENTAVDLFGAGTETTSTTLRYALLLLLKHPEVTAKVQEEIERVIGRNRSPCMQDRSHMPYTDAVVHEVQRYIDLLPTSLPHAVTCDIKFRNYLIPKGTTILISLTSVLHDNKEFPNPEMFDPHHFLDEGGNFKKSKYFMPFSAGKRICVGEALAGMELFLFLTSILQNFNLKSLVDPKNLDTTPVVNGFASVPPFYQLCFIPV
In short: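 CYP2C9 deoxyluciferin hydroxylation, 37C, 60 min with NADPH regeneration; 10nM enzyme, 100uM Luciferin-H (KM). Glo detection reagent stopped reaction; luminescence normalized to sulphaphenazole (57uM) full inhibition.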

[14] = molecular target: Cytochrome P450 3A4 (Homo sapiens) (UniProt P08684); assay: qHTS Assay for Inhibitors and Substrates of Cytochrome P450 3A4 (AID 884; active means well fitted curve in the direction sought with a large enough effect; an effect the other way counts as inactive or inconclusive; further: potency means the concentration at half of the fitted maximal effect; nearly all actives have a fitted effect of over 50% in size); conditions: recombinant CYP3A4, Luciferin-PPXE luminescence; series mostly up to 57.1 µM
In short: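 Luminescent readout of luciferin produced by CYP3A4 (20 nM) dealkylation of Luciferin-PPXE, 25 uM (its KM). NADPH-driven reaction ran 60 min at RT after 10 min compound preincubation; data scaled to 57 uM ketoconazole as 100% inhibition.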

[15] = molecular target: Glucocorticoid receptor (Homo sapiens) (UniProt P04150); assay: GR-GFP Redistribution (AID 450;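 active means compounds whose dose series gives a full or clear partial fitted curve of increased nuclear translocation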; further: potency means the concentration at half of the fitted maximal effect); conditions: U2OS GR-GFP nuclear translocation, laser cytometry, 2 h
[16] = measured here: cell count channel max response
[17] = measured here: lipid channel max response

Compound | Potency [1] | activity change, negative = inhibition [2] | activity, negative = inhibition [3] | Potency [4] | Potency [5] | Potency [6] | activation [7] | activity change, negative = inhibition [8] | max response [8, 16] | max response [8, 17] | outcome [9] | Potency [10] | activity change, negative = inhibition [11] | Potency [12] | Potency [13] | Potency [14] | Potency [15]
COc1ccccc1CN1CCCC2(CCN(S(=O)(=O)c3ccccc3)CC2)C1 | > 11.4 µM (inactive) | 0.799% (inactive) | 1.94% (inactive) | > 46 µM (inactive) | inactive | inactive | -6.58% (inactive) | 0.969% (inactive) | -4.49% | 1.25% | inactive | – | – | – | – | – | –
CC(C)NC(=O)N1CC[C@@]2(CCCN(S(=O)(=O)c3ccccc3)C2)C1 | > 11.4 µM (inactive) | – | 1.4% (inactive) | > 46 µM (inactive) | inactive | inactive | – | 3.83% (inactive) | -9.01% | -4.67% | inactive | inactive | 18.4% (inactive) | inactive | – | – | –
N#Cc1cccc(NC(=O)N2CCCC3(CCN(C(=O)c4ccco4)CC3)C2)c1 | > 11.4 µM (inactive) | – | -1.77% (inactive) | > 46 µM (inactive) | inactive | inactive | – | 7.75% (inactive) | 5.8% | 16.6% | inactive | 15.8 µM (active) | – | inactive | 3.98 µM (active) | 5.01 µM (active) | –
O=C(c1cccc(F)c1)N1CCC2(CC1)CN(c1ccccn1)C2 | > 11.4 µM (inactive) | 6.77% (inactive) | -12.3% (inactive) | > 46 µM (inactive) | – | inactive | – | 6.42% (inactive) | 17.7% | 16% | inactive | – | – | – | – | – | –
CN1CCCC2(CCN(S(=O)(=O)c3ccccc3)CC2)C1 | > 11.4 µM (inactive) | – | -3% (inactive) | > 46 µM (inactive) | inactive | inactive | – | 2.33% (inactive) | 19.8% | 25% | inactive | 20 µM (active) | – | – | – | – | –
COc1ccccc1CN1CCC2(CC1)CCN(C(=O)c1cccc(F)c1)CC2 | > 11.4 µM (inactive) | -13% (inactive) | – | > 46 µM (inactive) | inactive | inactive | 21.3% (inactive) | 2.42% (inactive) | -4.91% | -3.6% | inactive | – | – | – | – | – | –
COc1ccc(C(=O)N2CCC3(CC2)CCN(c2ccncc2)CC3)cc1 | > 11.4 µM (inactive) | 14.4% (inactive) | 5.85% (inactive) | > 46 µM (inactive) | inactive | inactive | – | -1.55% (inactive) | 12.5% | 14% | inactive | – | – | inactive | – | – | –
CCNc1ncc2ncc(=O)n(C[C@H]3CCCO3)c2n1 | > 11.4 µM (inactive) | – | – | > 46 µM (inactive) | inactive | – | – | 1.57% (inactive) | 16.3% | 17.2% | inactive | 10 µM (active) | -20% (inactive) | – | – | – | > 9.22 µM (inactive)

Source: PubChem BioAssay (NCATS)
